Results published in PubChem BioAssay.
Calls of active or inactive are those of the source.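 How the source made its calls: active means mean z-score across replicates of 1.96 or higher in either the MELAS or the Rieske mutant cell line; inactive means the rest.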

Test: MELAS cybrid and Rieske KO viability enhancers – cell-based, MELAS cybrids, Rieske KO mouse fibroblasts, CellTiter-Glo, primary screen (AID 1508586);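 further: test concentration not given here; z relative to plate mean and SD of compound and empty wells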
Conditions: MELAS cybrid survival, low glucose, CellTiter-Glo 48 h; stronger effect = higher value
For `CCC(CC)CNc1cc(C(=O)NCCN(C)C)cc(S(=O)(=O)Nc2ccc(OC)cc2)c1`, the z-score was -0.364 (inactive).
With `COc1ccc(CNC(=O)c2cc(NCc3nc[nH]c3C)cc(S(=O)(=O)N3CCCC3)c2)cc1` the z-score was -0.477 (inactive).
In the case of `COC(=O)c1c(NC(=O)C2CCOC2)c2cc(NC(C)CO)cnc2n1CCCc1ccccc1` (stereo not given), the z-score is reported as -1.11 (inactive).
In the case of `CC(C)CN1CC(OCc2cccc(F)c2)CN(C(=O)c2cccc(N3CCNC3=O)c2)CC1=O` (stereo not given), the z-score is reported as -0.284 (inactive).
For `CC(C)OCCNC1CCc2c(c(C(=O)N(C)Cc3ccccc3)nn2C)C1` (stereo not given), the z-score was 0.055 (inactive).
In the case of `C[C@@H](NC(=O)N[C@H]1C[C@H]2C(=O)N[C@H](Cc3ccc(O)cc3)C(=O)N2C1)c1ccccc1`, the z-score is reported as -0.3 (inactive).
In the case of `Cc1csc(-c2cc(C(=O)NCCN3CCCCC3)cc(S(=O)(=O)N3CCOCC3)c2)c1`, the z-score is reported as 0.0708 (inactive).
For `CC(C)NS(=O)(=O)c1cc(NC2CCCCC2)cc(C(=O)NC2Cc3ccccc3C2)c1`, the z-score was -0.22 (inactive).
With `Cc1ccc(-c2cc(C(=O)N(C)CCc3cnn(C)c3)cc(S(=O)(=O)N3CCOCC3)c2)s1` the z-score was -0.0954 (inactive).
For `Cc1nnc(CN(C)C(=O)c2cc(-c3ccc(C)s3)cc(S(=O)(=O)N3CCOCC3)c2)o1`, the z-score was -0.234 (inactive).
For `CC[C@@H]1NC(=O)[C@H]2CN(C(=O)Oc3cccc4ccccc34)CCN2C1=O`, the z-score was 0.408 (inactive).
With `Cc1cc(-c2cc3c(n(C)c2=O)CCN(Cc2ccc(Sc4nncn4C)o2)C3)ccc1F` the z-score was -0.56 (inactive).
In the case of `CCN1CCN(C(=O)c2cc(-c3cc(C)cs3)cc(S(=O)(=O)N3CCOCC3)c2)CC1`, the z-score is reported as -0.416 (inactive).
For `Cc1ccc(CNC(=O)c2nn(C)c3c2CC(NC2CCN(Cc4ccccc4)CC2)CC3)o1` (stereo not given), the z-score was 0.347 (inactive).
With `COc1ccc(CN2CC(OCc3cccnc3)CN(C(=O)C3=NN(C)C(=O)CC3)CC2=O)cc1` (stereo not given) the z-score was -0.43 (inactive).
In the case of `CC(C)CCNc1cc(C(=O)N[C@H]2CCCCNC2=O)cc(S(=O)(=O)NC(C)C)c1`, the z-score is reported as -0.205 (inactive).
For `COc1cc(CN2CCc3c(c(C(=O)NCCCN4CCOCC4)nn3C)C2)cc2c1OCO2`, the z-score was 0.109 (inactive).
With `CCc1cc(C(=O)N2CC(=O)N(Cc3ccc(OC)cc3)CC(OCc3ccncc3)C2)n(C)n1` (stereo not given) the z-score was -0.128 (inactive).
In the case of `COc1ccc(CN2C[C@H](C(=O)Nc3ccc4c(c3)CCC4)C[C@H](C(=O)N3CCCCC3)C2)cc1OC`, the z-score is reported as 0.5 (inactive).
For `CN1C(=O)N(Cc2ccccc2)C2(CCN(Cc3nc4ccccc4n3C)CC2)C1=O`, the z-score was 0.0463 (inactive).
Molecule `Cc1nc2ccccc2nc1CN1CC(=O)N(C2CCCCC2)CC(OCc2cccnc2)C1` (stereo not given) has a z-score of -0.279.
For `CC(C)CNC(=O)[C@@H]1C[C@H](CN2CCOCC2)CN(Cc2nccn2C)C1`, the z-score was 0.0237 (inactive).
With `Cc1ccn2cc(C(=O)N3CCc4c(cc(-c5ccc(OC(F)(F)F)cc5)c(=O)n4C)C3)nc2c1` the z-score was -0.191 (inactive).
In the case of `CC(C)=CCNc1cc(C(=O)NCc2cn3ccccc3n2)cc(S(=O)(=O)NC(C)C)c1`, the z-score is reported as -0.403 (inactive).
For `COc1ccc(/C=C/CN2CCc3c(cc(-c4cccc(-n5nc(C)cc5C)c4)c(=O)n3C)C2)cc1`, the z-score was -0.672 (inactive).
In the case of `C[C@@H](O)[C@@H]1NC(=O)[C@@H]2C[C@H](NCc3cc4ccccc4s3)CN2C1=O`, the z-score is reported as -0.64 (inactive).
In the case of `CCc1cc(C(=O)N2CCc3c(c(C(=O)N4CCN(c5ccccc5)CC4)nn3CC)C2)n(C)n1`, the z-score is reported as -0.699 (inactive).
With `CC(C)C[C@@H]1NC(=O)[C@H]2CN(S(=O)(=O)c3cccc4ccccc34)CCN2C1=O` the z-score was -0.496 (inactive).
In the case of `CN(C)c1ncc(CN2CCc3c(cc(Cc4ccccc4)c(=O)n3Cc3ccc(F)cc3)C2)s1`, the z-score is reported as -0.5 (inactive).
With `COC(=O)CCN1CC(OCc2ccncc2)CN(C(=O)Cc2c(F)cccc2Cl)CC1=O` (stereo not given) the z-score was -0.399 (inactive).
In the case of `C[C@@H](OCc1ccccc1)[C@@H]1NC(=O)[C@H]2CN(C(=O)Oc3ccccc3)CCN2C1=O`, the z-score is reported as -0.153 (inactive).
For `O=c1c(/C=C/c2ccccc2)cc2c(n1Cc1ccccn1)CCN(C1CCOCC1)C2`, the z-score was -0.0238 (inactive).
With `CC(C)N1CC(OCc2ccc(F)cc2)CN(C(=O)c2ccc(C#CC(C)(C)O)o2)CC1=O` (stereo not given) the z-score was -0.3 (inactive).
With `CN1CCCc2cc(C(=O)N3CC(=O)N(Cc4ccccc4)CC(OCc4ccccn4)C3)ccc21` (stereo not given) the z-score was -0.626 (inactive).
For `CC(C)CCN1C(=O)N(CC(N)=O)C(=O)C12CCN(Cc1nc3ccccc3s1)CC2`, the z-score was -0.288 (inactive).
With `CCN(CC)C(=O)c1cc(-c2ccc(C)s2)cc(S(=O)(=O)N2CCOCC2)c1` the z-score was -0.0477 (inactive).
With `CCOC(=O)N1CCC(NC2CCc3c(c(C(=O)N(C)C)nn3Cc3ccccc3)C2)CC1` (stereo not given) the z-score was -0.0814 (inactive).
In the case of `Cc1ccnn1CCC(=O)N1CC(=O)N(CC(C)C)CC(OCc2ccccn2)C1` (stereo not given), the z-score is reported as -0.157 (inactive).
In the case of `CC(C)Cn1nc(C(=O)N2CCOCC2)c2c1CCC(NCc1ccc(F)cc1)C2` (stereo not given), the z-score is reported as 0.123 (inactive).
With `Cn1c2c(cc(Cc3ccccc3F)c1=O)CN(C(=O)c1ccc(C#CC(C)(C)O)o1)CC2` the z-score was -0.447 (inactive).
